# Compound activity: PubChem, The Scripps Research Institute Molecular Screening Center
# The list is not random: actives were taken first. Their share in the collection is about 3.5%.
# TEAD-YAP block: TEAD-YAP interaction inhibition. HEK-TIYL cells, TEAD-Gal4/YAP UAS-luciferase luminescence. inhibition, % at 9.12 µM. 1.4% of 640,000 active; in the data active = inhibition above about 32%
# MITF inh: blocks human microphthalmia-associated transcription factor | AID 1259374 | inhibition, % at 2.6 µM | AlphaScreen MITF homodimerization, bead proximity signal | 0.91% of 650,000 active; in the data active = inhibition above about 50%
# GPR151 activ: activates the human receptor GPR151; Q8TDV0; PathHunter beta-arrestin GPR151 cells, luminescence; activation, % at 11.2 µM; 1% of 650,000 active; AID 1508602; in the data active = activation above about 4.9%
# Target sequence (Q8TDV0 whole entry, looked up): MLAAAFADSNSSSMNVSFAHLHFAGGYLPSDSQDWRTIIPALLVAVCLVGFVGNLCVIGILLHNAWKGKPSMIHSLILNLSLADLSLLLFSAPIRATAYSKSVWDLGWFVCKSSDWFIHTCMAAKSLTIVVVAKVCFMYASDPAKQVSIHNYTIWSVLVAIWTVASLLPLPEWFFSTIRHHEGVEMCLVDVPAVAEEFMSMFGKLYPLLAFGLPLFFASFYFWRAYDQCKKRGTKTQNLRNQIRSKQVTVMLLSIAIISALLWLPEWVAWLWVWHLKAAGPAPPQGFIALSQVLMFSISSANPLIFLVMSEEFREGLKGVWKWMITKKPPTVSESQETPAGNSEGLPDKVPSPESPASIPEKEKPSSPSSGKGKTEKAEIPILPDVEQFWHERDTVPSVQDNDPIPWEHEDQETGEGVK
# FBW7 act: activators of human E3 ligase FBW7; normalized activity (activation), % at 26.1 µM; Q969H0; AID 1259310; AlphaScreen FBW7–phospho-cyclin E peptide binding, activator screen; 0.13% of 650,000 active; in the data active = normalized activity above about 1.9%;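 also: purified mutant Fbw7 with reduced substrate affinity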
# Hits are given with their value; i = inactive.
SMILES,TEAD-YAP block,MITF inh,GPR151 activ,FBW7 act
CCc1ccc(C2=CC(c3ccc(OC)c(OC)c3)n3ncnc3N2)cc1 (configuration not stated),33,i,i,i
O=C(Cc1c(C(=O)O)[nH]c2ccc(Cl)cc12)NC1CCCCC1,i,i,i,i
Cc1ccc2occ(CN3CCN(c4ccccc4)CC3)c(=O)c2c1,i,i,i,i
Cc1cc(NC(=O)/C(=C/c2cccc([N+](=O)[O-])c2)NC(=O)c2cccs2)ccc1Br,i,i,i,i
OCCNc1nc(Nc2ccc3ncccc3c2)nc2c1ncn2-c1ccsc1,35,i,i,i
C=CCNC(=O)c1c(C)nc2ccc(C)cn12,i,i,i,i
CCCCCCC(C)OC(=O)Nc1ccc(OC(=O)CC)cc1 (configuration not stated),i,i,i,i
CCSc1ncc(Cl)c(C(=O)N2CCN(c3ccccc3OC)CC2)n1,60,i,i,i
NS(=O)(=O)c1ccc2c(c1)C1C=CCC1C(C(=O)O)N2 (configuration not stated),i,72,i,i
CN1/C(=C\C(=O)CSCc2ccco2)C(C)(C)c2ccccc21,i,i,i,i
N#CCc1c[nH]c2c(F)c(F)c(F)c(F)c12,i,i,i,i
COc1ccc(-n2nnnc2SCc2ccc(Cl)cc2)cc1,53,i,i,i
COc1cccc(-c2cc(C(=O)Nc3cc(C)nn3-c3ccccc3)no2)c1,i,i,i,i
OCCC1CCCCN1c1ccnc2c(-c3ccc(F)cc3)cnn12 (configuration not stated),97,i,i,i
COc1ccc(CCNc2nc(NCc3cccnc3)ncc2C)cc1,40,i,i,i
Fc1ccc2nc(-c3nc4ccc(-c5ccncc5)cc4[nH]3)[nH]c2c1,i,i,i,2.6
Cc1ccc2[nH]c3nc(N/N=C/c4ccc(O)c(O)c4)nnc3c2c1,i,87.0,i,i
COC(=O)[C@H]1CN(C(=O)CCn2cnnn2)C[C@@H]1c1ccc(F)cc1,i,i,i,i
O=C1CSC(=S)N1NS(=O)(=O)c1ccccc1,i,i,i,i
CCCCOc1c(I)cc(C(=O)O)cc1OCC,i,i,i,i
CCOc1c(Br)ccc2c1sc1nc[nH]c(=O)c12,i,i,i,i
Cn1c2c(c(=O)n(C)c1=O)C(c1cccc(O)c1)C1=C(N2)c2ccccc2C1=O (configuration not stated),i,i,i,i
O=C(CN1C(=O)C2(SCC(=O)N2c2ccc(F)cc2)c2ccccc21)NCCc1ccccc1 (configuration not stated),i,i,i,i
COc1ccc(CNCc2cc(OC)c(OC)c(OC)c2)cc1C,i,51,i,i
CNc1c(-c2nc(-c3ccc(OC)cc3)n[nH]2)nnn1Cc1ccccc1Cl,46.3,i,i,i
SMILES,TEAD-YAP block,MITF inh,GPR151 activ,FBW7 act
O=C(NCCO)Nc1ccc2nc(-c3ccco3)c(-c3ccco3)nc2c1,i,89,i,i
CCOc1ccc(C(=O)Nc2ccc3c(c2)CC(=O)N3CC)cc1,i,i,i,i
COc1ccc(S(=O)(=O)Nc2cc(OC)ccc2OC)cc1,61,i,i,i
CC1=NOC(=O)/C1=C\c1ccc(-c2ccc(Cl)c(C(=O)O)c2)o1,i,i,i,i
COc1cc2nc(Nc3nc4ccccc4n3C)nc(NCc3cccc(C(F)(F)F)c3)c2cc1OC,39,i,i,i
CC(=O)Nc1ccc(Sc2nc3ccccc3s2)c(Cl)c1,i,i,i,i
C=CCOc1ccccc1/C=N/NC(=O)C(O)c1ccc(Br)cc1 (configuration not stated),i,i,i,i
C=CCOc1ccc(/C=C2\SC(=S)N(CCCC(=O)O)C2=O)cc1,80.2,i,i,i
O=C(Nc1ccccc1F)c1cc(F)ccc1[N+](=O)[O-],56.4,i,i,i
CN1CCN(CC(=O)N2c3ccccc3Sc3ccc(C(F)(F)F)cc32)CC1,i,i,i,i
CCCNc1ccnc(Nc2ccncc2)n1,36,i,i,i
O=c1[nH]c(/C=C/c2ccc([N+](=O)[O-])cc2)nc2ccccc12,i,i,i,i
O=C1[C@@H]2C[C@H](NCc3sc4ccccc4c3Cl)CN2C(=O)[C@@H]2CCCN12,39,i,i,i
COCCNc1nc2nonc2nc1N1C[C@@H]2CCC[C@H]1C2,i,i,i,i
COc1cccc(-n2cc(C(=O)Nc3nccs3)c3ccccc3c2=O)c1,43.0,i,i,i
COc1ccc(N2CCN(C(=O)c3c[nH]c4ccc(S(=O)(=O)N5CCOCC5)cc4c3=O)CC2)cc1,i,i,i,i
CNC(=O)c1ccccc1Nc1cc(Nc2ccc(C(=O)N3CCOCC3)cn2)ncc1C(F)(F)F,86,i,i,i
